# According to the supplement of paper PMC3334620:
# Over roughly 33,000 sequences, “E-score (-0.5 to 0.5)” has its median near -0.041; the highest 2% begin near 0.37. Many of the other results were omitted from the sample, so the highest values are more common in it than they were.
# Biological target: T1, Ecm22 (UniProt Q05958)
# T1 sequence: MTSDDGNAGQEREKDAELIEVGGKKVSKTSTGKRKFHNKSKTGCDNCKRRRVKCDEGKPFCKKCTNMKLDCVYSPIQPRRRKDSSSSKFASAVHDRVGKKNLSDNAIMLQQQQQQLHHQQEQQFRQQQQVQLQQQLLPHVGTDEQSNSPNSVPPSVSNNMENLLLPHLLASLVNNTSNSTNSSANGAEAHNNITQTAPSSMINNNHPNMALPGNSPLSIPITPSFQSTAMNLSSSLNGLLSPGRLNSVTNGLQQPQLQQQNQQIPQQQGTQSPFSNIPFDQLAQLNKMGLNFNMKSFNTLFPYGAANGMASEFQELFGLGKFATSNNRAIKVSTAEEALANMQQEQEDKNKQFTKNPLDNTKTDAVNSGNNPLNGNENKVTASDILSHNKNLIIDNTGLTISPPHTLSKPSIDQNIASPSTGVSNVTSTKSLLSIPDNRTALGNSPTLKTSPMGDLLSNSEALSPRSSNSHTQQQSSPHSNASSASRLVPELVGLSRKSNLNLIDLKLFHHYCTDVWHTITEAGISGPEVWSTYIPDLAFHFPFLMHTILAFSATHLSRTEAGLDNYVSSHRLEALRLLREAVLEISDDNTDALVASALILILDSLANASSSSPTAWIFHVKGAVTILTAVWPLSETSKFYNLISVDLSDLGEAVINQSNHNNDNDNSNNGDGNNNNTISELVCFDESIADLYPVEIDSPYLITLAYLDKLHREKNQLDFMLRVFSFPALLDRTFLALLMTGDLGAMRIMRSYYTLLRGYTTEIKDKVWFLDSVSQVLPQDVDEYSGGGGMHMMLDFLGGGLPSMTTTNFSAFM
# Experiment: PBM E-score (8-mer binding enrichment) (E-score (-0.5 to 0.5)); higher = stronger / more preferred TF binding
# Details: protein concentration: 200 nM; construct: GST-full length
# Experimental: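 Universal 'all 10-mer' protein binding microarrays (Agilent AMADID 015681) probed with GST-tagged S. cerevisiae TFs (full-length or DBD) made by in vitro transcription/translation (PURExpress), about 100-200 nM. Bound TF was detected with fluorescent anti-GST. Each ungapped 8-mer (which stands for itself and its reverse complement) is scored by the PBM enrichment score (E-score), a modified Wilcoxon-Mann-Whitney statistic from -0.5 to +0.5, computed with the Universal PBM Analysis Suite. Scale: above 0.35 generally sequence-specific binding.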
row,Sequence,PBM E-score
1,GTCGTAAA,0.473
2,ATCCGTTA,0.177
3,CAGTACGG,0.27
4,GGATACCA,-0.0853
5,AATACGCT,0.121
6,AGAATTGC,-0.0838
7,CTCCGCGC,-0.0267
8,AATCTCGA,0.0888
9,CGTTACGC,0.256
10,ACCCTCGC,0.194
11,CGTTTACC,0.435
12,ACGTATAA,0.412
13,ACGTTTAA,0.365
14,CACGAATG,0.052
15,GCACGTTA,0.0282
16,GTCCAGCA,-0.169
17,CTGCAGGA,-0.245
18,AATAGTTG,-0.116
19,ATCTGCAC,-0.117
20,AACTCGTA,0.47
21,AATACGTG,0.15
22,GTTCACCA,0.0888
23,ACAAACGC,0.174
24,ATATACTG,0.0789
25,GGCCGTAC,0.419

row,Sequence,PBM E-score
1,GCCGTTCA,0.229
2,TAAGAAGA,0.0914
3,ACTTACGC,-0.137
4,ACCGTAAC,0.231
5,TGCGTACA,0.283
6,CCGAGATA,0.186
7,ACGAACCC,0.28
8,TCATACCA,-0.0984
9,GAAACGGA,0.256
10,CGTTAAGC,0.4
11,ATCGTTTA,0.483
12,GCACGTGC,-0.0189
13,ACACGATC,0.0695
14,AGTACGCA,-0.0459
15,CAGGCGCA,-0.24
16,ATCGTTTG,0.414
17,CACGTAGA,-0.0914
18,CTCCGTAA,0.187
19,CCCTCCAG,-0.206
20,ACGACCCT,0.331
21,CCCCTAGG,-0.307
22,CCACTCGC,0.184
23,TCTTTACA,-0.132
24,AAACGAGT,0.456
25,ACCTTCGG,0.188

row,Sequence,PBM E-score
1,GGCTAGTA,-0.00889
2,ACGTTAAA,0.213
3,GCACGTAC,0.168
4,CACGTTTA,0.256
5,ATGTACGA,0.477
6,TGCAGCCA,-0.171
7,GTGGCAAA,-0.187
8,AAGTCGTA,0.433
9,TGGGTAAA,0.0399
10,ACGCAGGA,0.108
11,ATTTCGTA,0.444
12,TATACTGA,0.182
13,GCGGTAAA,0.173
14,CACGACTA,-0.0786
15,AGTCTACC,-0.156
16,AAATCGTA,0.393
17,AGATCAGC,-0.106
18,CCTCGTGC,0.0902
19,CCACGAAA,-0.0672
20,ATTCGCGG,-0.00497
21,GCGTTTAA,0.28
22,GGTTACTA,-0.123
23,CAGGTACA,-0.23
24,CAACGAGG,0.343
25,CGTATATC,0.439

row,Sequence,PBM E-score
1,GATACGAA,0.445
2,CCGTAACA,0.2
3,CACGAATA,0.117
4,CGTTTATC,0.42
5,AAGCGCAC,0.0929
6,CATTCCTC,0.0616
7,ACACGGCG,-0.0862
8,GTCATAGA,-0.115
9,ATTTGCGG,0.0753
10,ACCGAGCC,0.245
11,CGATCAGC,0.09
12,ACCTTCGC,0.143
13,CATACGCG,0.269
14,GCGTTTAC,0.227
15,CGTACATA,0.414
16,AACGCATT,0.0189
17,GAGGTTGA,-0.0744
18,CCGAACGG,0.222
19,GTACGGAA,0.4
20,AGCGAGTG,0.324
21,AAACGAGG,0.476
22,CCTCGTAC,0.491
23,AATGGGGG,-0.268
24,GAAGCAGA,-0.215
25,CGTTACGA,0.403

row,Sequence,PBM E-score
1,CGTGGCGC,0.0496
2,AGTACGAG,0.456
3,ACGGAACG,0.442
4,AAGTGGCC,-0.248
5,CGCATGCG,0.0792
6,CGATACAA,0.148
7,AAGTATAT,0.0727
8,TACGTATA,0.401
9,CTTTATAC,0.23
10,ATGATACG,0.377
11,GGTTCGAA,0.182
12,CGTACAAC,0.434
13,CGTACAGA,0.382
14,ACGATGCT,0.283
15,ATCTGTAG,-0.116
16,CGAGTATC,0.246
17,AGAGGGTA,-0.0925
18,ACACGAAG,0.249
19,CTACGGGC,-0.0464
20,AAATACGA,0.451
21,AACGTTCA,0.0914
22,GCGTAACA,0.00254
23,AACGATCC,0.307
24,TGAACGCA,0.0733
25,CGAAGGAG,0.129

row,Sequence,PBM E-score
1,GGGGACTA,-0.242
2,AGGTCGTA,0.458
3,ATGAAGGC,-0.102
4,AGCTACGA,0.394
5,AATCTCGG,0.129
6,AGCGCCGC,-0.188
7,ACACGAGC,0.275
8,CGTACTAA,0.341
9,AACTGCAT,-0.00243
10,AGGAGGAT,-0.157
11,AGCAGGGC,-0.0233
12,AAGAACGT,0.101
13,CCGAGCCC,0.0573
14,AGTGCGTA,0.14
15,TAATCCTA,0.00777
16,ATACGGGC,0.413
17,CGTTCCAG,0.418
18,GGATACTA,-0.144
19,ATTACGTG,-0.0556
20,CTACGGGA,0.146
21,ATCGACAG,0.00794
22,GACGAAGA,0.0867
23,CGTACCTA,0.441
24,CGTGGATC,-0.0292
25,GGTTTACA,-0.0503

row,Sequence,PBM E-score
1,TCCGTAGA,-0.0285
2,GTATCGGA,0.199
3,GACCGCGC,0.0551
4,TATATCGA,0.131
5,CGAAACGA,0.424
6,CGCACGCA,0.141
7,CTCTCGTA,0.457
8,AGACGAAG,0.0703
9,GTGTACTA,0.207
10,GCCTGGCA,-0.318
11,AACGTTCC,0.259
12,ATGTATAC,0.179
13,ACACGATG,0.17
14,AGAGAAGC,-0.0688
15,ACCAGCTA,-0.0229
16,CCACGTTA,0.0599
17,AGTTCCAC,0.0665
18,ACCGTTCC,0.434
19,GAGTATAC,0.286
20,AGTACCGC,0.148
21,AGGGTACG,0.411
22,AGCTCGTC,0.0121
